From PubChem BioAssay (NCI) come the findings set out here.

Structures are written as SMILES. “And” between values parts separate entries of the source, which are not always exact repeats. Identical values can stand only once. This is part of a sample that, as a whole, favours compounds with a hit. Of some 83,000 tested, about 20% had one in any assay.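 In brief: 96-well plates, 48 h treatment, single concentration, percent growth endpoint.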 The source made the active and inactive calls. Rule for the calls: active = growth percent below 10; inactive = the rest.

The first test has as its system CCRF-CEM leukemia. The experiment in a line: NCI-60 one-dose screen, 48 h (100 = growth as untreated, 0 = no growth, -100 = all killed). The settings on record: 10 µM unless noted.
On to `Oc1c(CN2CCCCC2)ccc2cccnc12`, for which the growth is 16.6% (inactive).
On to `NS(=O)(=O)c1cc2c(cc1Cl)NC(C(Cl)Cl)NS2(=O)=O` (configuration not stated), for which the growth was 89.2% (inactive) and 92.5% (inactive).
Same read-out and setting: to `COc1cc2nc(N3CCN(C(=O)C4COc5ccccc5O4)CC3)nc(N)c2cc1OC` (configuration not stated) belongs 74.9% (inactive) and 89.6% (inactive) and 97.8% (inactive).

The test system of the next test is MOLT-4 leukemia. Described as above. As to conditions: 10 µM unless noted.
As to `O=C(O)C1(C(=O)O)CCC1.[NH2-].[NH2-].[Pt+2]`, the growth was 113% (inactive) and 67% (inactive).
For the molecule `CC1(C)[C@@H](OC(=O)CCC(=O)O)CC[C@]2(C)[C@H]3C(=O)C=C4[C@@H]5C[C@@](C)(C(=O)O)CC[C@]5(C)CC[C@@]4(C)[C@]3(C)CC[C@@H]12`, the growth was 88.3% (inactive) and -35% (active).
Same read-out and setting: to `CCNC(=O)Nc1ccc(-c2nc3c(c(N4CCOC[C@@H]4C)n2)CCN(C2COC2)C3)cc1` belongs 52.2% (inactive) and 8.79% (active).
Still for that read-out and setting: the result for `O=C1C2=C(C(=O)c3ccccc31)C(O)(S(=O)(=O)O)C(O)(S(=O)(=O)O)C1N=CC=CC21` (configuration not stated) reads 25.6% (inactive) and 48.2% (inactive).
As to `COc1ccc2c(=O)cc(-c3ccccc3)[nH]c2c1`, the growth is 26.9% (inactive) and 6.72% (active).
Turning to `COc1cc(Nc2nc3ccccc3nc2NS(=O)(=O)c2ccc(NC(=O)c3ccc(C)c(OC)c3)cc2)cc(OC)c1`, the growth was 37.5% (inactive) and 7.47% (active).
The same measure, in the same setting: the result for `COc1cc(-c2nccc3cc4c(cc23)OCO4)cc(OC)c1OC` reads 39.4% (inactive) and 17.7% (inactive); that for `CCN(CC)CCC(CNc1ccnc2cc(Cl)ccc12)c1ccc(OC)cc1` (configuration not stated), 52.3% (inactive) and 52.5% (inactive).
The same measure, in the same setting: to `CC(=O)Nc1ccc(O)cc1` belongs 102% (inactive) and 100% (inactive); to `c1ccc2c(CC3=NCCN3)cccc2c1`, 113% (inactive) and 108% (inactive).
The same measure, in the same setting: to `Cc1nn(-c2ccc(Cl)cc2)c2ncnc(N/N=C/c3ccccc3O)c12` belongs 9.43% (active) and 6.36% (active).
As for `CCN(CC)C(=S)SSC(=S)N(CC)CC`, the growth was 46% (inactive) and 93.2% (inactive).
Turning to `Nc1nc(SC/C=C/CCl)c2[nH]cnc2n1`, the growth is 97.1% (inactive) and 76.3% (inactive).
As to `CC1CCCC(=O)O1` (configuration not stated), the growth is 99.5% (inactive) and 106% (inactive).
Still for that read-out and setting: to `c1ccc(NCc2ccc3c(c2)OCO3)cc1` belongs 95.7% (inactive) and 97.2% (inactive).
Still for that read-out and setting: the result for `CN(Cc1ccccc1)Cc1ccccc1` reads 122% (inactive); that for `O=[N+]([O-])c1ccc(N/N=C\c2cc(Br)ccc2O)nc1`, 12% (inactive) and -9.48% (active).
On the same count and under the same terms, to `O=C(Nc1ccc(Br)cc1)c1cc(Br)ccc1O` belongs 17.4% (inactive) and -33.2% (active).
With `CN(C)c1ccc(C(=C2C=CC(=[N+](C)C)C=C2)c2ccccc2Cl)cc1`, the growth was -26.3% (active) and 5.09% (active).
As for `O=C(Cc1cccc2ccccc12)N/N=C/c1ccc2c(c1)CCC2`, the growth was 47.9% (inactive).
Consider `O=C(O)C1C2C=CC(C2)C1C(=O)O` (configuration not stated), for which the growth was 106% (inactive) and 27.8% (inactive) and 101% (inactive).
Turning to `COc1cc(C(=O)c2ccc3c(c2)OCO3)cc(OC)c1OC`, the growth was 40.7% (inactive) and 42.7% (inactive).
For the molecule `O=C(CCc1ccc(O)cc1)N/N=C/c1cc(Br)ccc1O`, the growth was 8.16% (active).
Still for that read-out and setting: to `CC(=O)Oc1cc(C(=O)O)cc(OC(C)=O)c1OC(C)=O` belongs 116% (inactive) and 94.1% (inactive); to `Cn1c(=O)c2[nH]c(CCCCCCCCc3nc4ccccc4[nH]3)nc2n(C)c1=O`, 41% (inactive) and 41.7% (inactive).
Same read-out and setting: to `O=C1c2ccccc2C(=O)N1/N=C/c1ccc2c(c1)OCO2` belongs 86.3% (inactive); to `S=C1SCN(Cc2ccccc2)CN1Cc1ccccc1`, 70.6% (inactive).
Same read-out and setting: to `Cc1ccc(-c2noc(CC(=O)c3ccc([N+](=O)[O-])cc3)n2)cc1` belongs 90.5% (inactive); to `Oc1ccc(/C=C/c2ccccc2)cc1`, 61.6% (inactive) and 47.5% (inactive).
For the molecule `CC(=O)C(/C=N/C(N)=O)=C(/C)O`, the growth was 111% (inactive).
On the same count and under the same terms, to `COC(=O)c1nc(N)nc(C(=O)OC)c1C(=O)c1ccc(OC)cc1` belongs 136% (inactive) and 12.8% (inactive).
For `Cc1cc(O)c2c(c1)C(=O)c1cc(O)cc(O)c1C2=O`, the growth is 101% (inactive) and 85.9% (inactive).
With `C#CCN(C)Cc1ccccc1`, the growth is 106% (inactive) and 101% (inactive).
Still for that read-out and setting: the result for `CCN(CC)CCCC(C)Nc1ccnc2cc(Oc3ccccc3)ccc12` (configuration not stated) reads 65.1% (inactive) and 80.7% (inactive).
With `COc1ccccc1NC(=O)OCC#CCOC(=O)Nc1ccccc1OC`, the growth is 72.4% (inactive).
Consider `Cc1cc(O)c(C(C)C)cc1S(=O)(=O)O` (tested in a mixture with another compound), for which the growth was 118% (inactive) and 9.88% (active) and 107% (inactive).
Same read-out and setting: to `Oc1c(CN2CCCCC2)ccc2cccnc12` belongs 38.2% (inactive) and 36% (inactive); to `NS(=O)(=O)c1cc2c(cc1Cl)NC(C(Cl)Cl)NS2(=O)=O` (configuration not stated), 95.1% (inactive) and 92.4% (inactive); to `COc1cc2nc(N3CCN(C(=O)C4COc5ccccc5O4)CC3)nc(N)c2cc1OC` (configuration not stated), 91.1% (inactive) and 66.1% (inactive) and 94.4% (inactive).
